{
  "source": "PubChem BioAssay AID463173",
  "about": "(ICCB-Longwood Screening Facility, Harvard Medical School, 2010)",
  "note": "The campaign covered roughly 52,000 compounds. About 4,300 (8.3%) were called active. The sample as a whole holds a higher share of actives than the screen did. Values without a mark were called inactive. No stated cut-off is given here; in the data, active means survival mostly below about 52% (no sharp cut-off); inactive means mostly above about 56%.",
  "data": [
    {"system": "DeltatarO mutant", "assay": "growth inhibition of S. aureus wild type versus tarO mutant, primary screen, teichoic acid synthesis inhibitors, RN4220, OD600 (AID 463173)", "conditions": "OD600, 18 h, hits give low values, screened at 18.75 µg/mL (by protocol)", "values": [
      {"smiles": "CCC1(c2csc(Nc3ccccc3C)n2)CCC(=O)O1", "note": "(centres undefined)", "survival": "89%"},
      {"smiles": "CCOc1ccccc1NC(=O)Nc1ccc2nc(N3CCN(C)CC3)cc(C)c2c1", "survival": "75%"},
      {"smiles": "Cc1cccc(-c2noc(-c3cccnc3NCc3ccc(Cl)cc3)n2)c1", "survival": "73%"},
      {"smiles": "CCc1cccc(CC)c1NC(=O)c1c(C)oc2ccc(O)c(CN3CCOCC3)c12", "survival": "90%"},
      {"smiles": "CC(C)c1ccc(-c2noc(C3CCCN(C(=O)Cc4cccs4)C3)n2)cc1", "note": "(centres undefined)", "survival": "40% (active)"},
      {"smiles": "COc1ccc(-c2cc(C)no2)cc1S(=O)(=O)N1CC(C)Oc2ccccc21", "note": "(centres undefined)", "survival": "-5% (active)"},
      {"smiles": "CC1(C)C(=O)N(CC(=O)Nc2cccc(F)c2)c2ccc(S(=O)(=O)N3CCCCC3)cc21", "survival": "81%"},
      {"smiles": "CC(C)c1ccc(OCC(=O)N(Cc2ccc(N(C)C)cc2)C2CCS(=O)(=O)C2)cc1", "note": "(centres undefined)", "survival": "43% (active)"},
      {"smiles": "Cc1ccc(CNC(=O)C2CCCN(c3nc4c(C)cc(C)cc4s3)C2)cc1", "note": "(centres undefined)", "survival": "94%"},
      {"smiles": "Cc1cccc(C(=O)Nc2nnc(S(=O)(=O)N(C)Cc3ccc(Cl)cc3)s2)c1", "survival": "95%"},
      {"smiles": "Cc1ccc(N2CCN(c3cc(C)nc4c(-c5ccc(Cl)cc5)c(C)nn34)CC2C)cc1", "note": "(centres undefined)", "survival": "55%"},
      {"smiles": "CCN(CCCNC(=O)CSc1cc(=O)n(CC)c2ccccc12)c1cccc(C)c1", "survival": "38% (active)"},
      {"smiles": "COc1ccc(NC(c2ccc(F)cc2)c2nnc(-c3ccccc3Cl)o2)cc1Cl", "note": "(centres undefined)", "survival": "78%"},
      {"smiles": "CCOC(=O)c1c(C)[nH]c(C)c1S(=O)(=O)NCC(=O)Nc1cc(Cl)ccc1OC", "survival": "-4% (active)"},
      {"smiles": "COc1ccc(NC(=O)c2cnn(-c3ccc(C)cc3)c2-n2cccc2)cc1Cl", "survival": "69%"},
      {"smiles": "CCS(=O)(=O)Nc1ccc2[nH]c(=O)[nH]c2c1", "survival": "88%"},
      {"smiles": "CCCCNC(=O)CSc1nc2n[nH]c(C)c2c(=N)n1-c1ccccc1CC", "survival": "89%"},
      {"smiles": "O=C(CCn1cnc2onc(-c3ccc(F)cc3)c2c1=O)N1CCN(c2ccccc2F)CC1", "survival": "-4% (active)"},
      {"smiles": "COc1cccc(CNC(=O)c2nnn(CC(=O)Nc3cc(Cl)ccc3C)c2N)c1", "survival": "25% (active)"},
      {"smiles": "COc1ccc(CNS(=O)(=O)c2ccc(C(=O)N(C)C)s2)cc1", "survival": "66%"},
      {"smiles": "CCOC(=O)c1cnc2ccc(OC)cc2c1NCCc1ccc(OC)c(OC)c1", "survival": "65%"},
      {"smiles": "Cc1ccc(NC(=O)C2CC=CCC2C(=O)N2CCCCC2)cc1", "note": "(centres undefined)", "survival": "69%"},
      {"smiles": "C#CCOc1ccc(C2C(C(=O)OC)=C(C)NC3=C2C(=O)c2ccccc23)cc1OCC", "note": "(centres undefined)", "survival": "167%"},
      {"smiles": "O=C1CN(C(=O)COc2ccc(Cl)cc2)C(c2ccccc2)c2cc(Br)ccc2N1", "note": "(centres undefined)", "survival": "60%"},
      {"smiles": "CCOc1ccc(C2c3c(oc4ccc(C)cc4c3=O)C(=O)N2c2nc(C)c(C)s2)cc1OC", "note": "(centres undefined)", "survival": "170%"},
      {"smiles": "Cc1ccc(NC(=O)C2CCN(C(=O)c3cnn(-c4ccccc4)c3-n3cccc3)CC2)cc1", "survival": "93%"},
      {"smiles": "CCCS(=O)(=O)c1ncc(Cl)c(C(=O)Nc2c(C(=O)c3ccccc3)oc3ccccc23)n1", "survival": "102%"},
      {"smiles": "COc1ccccc1NC(=O)C1=C(C)Nc2nc3ccccc3n2C1c1ccccc1Cl", "note": "(centres undefined)", "survival": "62%"},
      {"smiles": "CCSc1nc2sc3c(c2c(=O)n1-c1ccc(C)cc1)CCCC3", "survival": "0% (active)"}
    ]}
  ]
}
